Data from PubChem BioAssay.
Results with a measured potency or affinity are listed apart. A number with no mark means an inactive call. The rule behind the calls is not given here.

Experiment: A2780 cell killing – plate reader, dry powder samples, cytotoxicity control, dose response (AID 743046);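 note: 0% = neutral control wells and -100% = cytotoxic reference compound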
Details: A2780 ovarian cancer cytotoxicity; series mostly up to 35 µM; activity change, negative = cytotoxicity: at the top concentration

Q: With `COc1cccc(-c2ccc3c(c2)[C@H]2[C@H](CCN2S(=O)(=O)c2ccccc2F)[C@@H](CO)N3)c1` as the compound, how does the “activity change, negative = cytotoxicity” value read?
A: Its value is 10.4% [at 16 µM].

Q: With `O=C(Nc1cccc(F)c1)N1CCCCN2[C@H](CO)[C@@H](c3ccc(C#Cc4ccccc4)cc3)[C@H]2C1` as the compound, how does the “activity change, negative = cytotoxicity” value read?
A: The value was -111%.

Q: For `COc1ccc(S(=O)(=O)Nc2ccc3c(c2)C(=O)N([C@@H](C)CO)C[C@H](C)[C@@H](CN(C)C(=O)Nc2ccc(F)cc2)OCCCC[C@H](C)O3)cc1`, which “activity change, negative = cytotoxicity” value is on record?
A: The value was 3.1%.

Q: Which “activity change, negative = cytotoxicity” value does the source give for `C[C@@H]1CCCCO[C@H](CN(C)S(=O)(=O)c2ccc(F)cc2)[C@H](C)CN([C@@H](C)CO)C(=O)c2cc(NS(=O)(=O)c3ccc(Cl)cc3)ccc2O1` here?
A: Its value is -7.35%.

Q: For `CCCC#Cc1ccc([C@@H]2[C@@H](C#N)N(C(=O)C3CCCCC3)[C@H]2CO)cc1`, which “activity change, negative = cytotoxicity” value is on record?
A: The value was 24.3%.

Q: For `C[C@H]1CCCCO[C@H](CN(C)C(=O)Nc2cccc3ccccc23)[C@@H](C)CN([C@@H](C)CO)C(=O)c2cc(NS(=O)(=O)c3ccc(Cl)cc3)ccc2O1`, which “activity change, negative = cytotoxicity” value is on record?
A: The value was 33.3%.

Q: For `COc1ccccc1C#Cc1ccc2c(c1)O[C@@H](CN(C)Cc1ccncc1)[C@H](C)CN([C@@H](C)CO)S2(=O)=O`, which “activity change, negative = cytotoxicity” value is on record?
A: Its value is 100%.

Q: Which “activity change, negative = cytotoxicity” value does the source give for `C[C@@H]1CCCCO[C@H](CN(C)Cc2ccc(Cl)c(Cl)c2)[C@@H](C)CN([C@@H](C)CO)C(=O)c2cc(NC(=O)Nc3ccccc3)ccc2O1` here?
A: Its value is 169%.

Q: For `C[C@H]1CN([C@@H](C)CO)C(=O)Cc2cc(NC(=O)NC3CCCCC3)ccc2O[C@@H]1CN(C)Cc1ccc(-c2ccccc2)cc1`, which “activity change, negative = cytotoxicity” value is on record?
A: The value was 26%.

Q: For `C[C@H](CO)N1C[C@H](C)[C@@H](CN(C)C(=O)c2ccc3c(c2)OCO3)Oc2cc(C#Cc3ccccc3F)ccc2S1(=O)=O`, which “activity change, negative = cytotoxicity” value is on record?
A: Its value is 93.6%.

Q: With `C[C@@H]1CCCCO[C@H](CN(C)C(=O)Nc2cccc3ccccc23)[C@H](C)CN([C@@H](C)CO)C(=O)c2cc(NS(=O)(=O)c3ccc(Cl)cc3)ccc2O1` as the compound, how does the “activity change, negative = cytotoxicity” value read?
A: Its value is -28.4%.

Q: With `C[C@@H]1CCCCO[C@@H](CN(C)Cc2ccc(Cl)c(Cl)c2)[C@@H](C)CN([C@@H](C)CO)C(=O)c2cc(NC(=O)Nc3ccccc3)ccc2O1` as the compound, how does the “activity change, negative = cytotoxicity” value read?
A: The value was 11.8% [at 30 µM].

Q: Which “activity change, negative = cytotoxicity” value does the source give for `Cc1cccc(-c2ccc(C3[C@@H]4CN(C(=O)Nc5ccc(C(F)(F)F)cc5)C[C@H]3N4)cc2)c1` (some centres undefined) here?
A: The value was -25.3%.

Q: With `C[C@H](CO)N1C[C@H](C)[C@@H](CN(C)S(=O)(=O)c2ccc(-c3ccccc3)cc2)OCc2cn(nn2)CCCC1=O` as the compound, how does the “activity change, negative = cytotoxicity” value read?
A: Its value is 38.9%.

Q: For `C[C@@H]1CN([C@H](C)CO)C(=O)c2cc(NC(=O)Nc3ccc(F)cc3)ccc2O[C@@H](C)CCCCO[C@H]1CN(C)Cc1ccc(C(F)(F)F)cc1`, which “activity change, negative = cytotoxicity” value is on record?
A: Its value is 15.6%.

Q: With `C[C@@H]1CN([C@@H](C)CO)C(=O)Cc2cc(NC(=O)CCCCCC(=O)Nc3ccccc3N)ccc2O[C@@H]1CN(C)Cc1ccc(C(F)(F)F)cc1` as the compound, how does the “activity change, negative = cytotoxicity” value read?
A: Its value is 8.22%.

Q: For `COc1ccc(CN(C)C[C@H]2OCCCC[C@H](C)Oc3ccc(NC(=O)Nc4ccc(C(F)(F)F)cc4)cc3C(=O)N([C@H](C)CO)C[C@H]2C)cc1`, which “activity change, negative = cytotoxicity” value is on record?
A: The value was 16.9% [at 16 µM].

Q: Which “activity change, negative = cytotoxicity” value does the source give for `C[C@@H]1CCCCO[C@H](CN(C)Cc2ccc(C(F)(F)F)cc2)[C@@H](C)CN([C@@H](C)CO)C(=O)c2cc(NC(=O)Cc3ccccc3)ccc2O1` here?
A: Its value is 4.75%.

Q: For `C[C@@H]1CN([C@H](C)CO)C(=O)c2cc(NC(=O)Nc3ccc(F)cc3)ccc2O[C@@H](C)CCCCO[C@@H]1CN(C)Cc1ccc(C(F)(F)F)cc1`, which “activity change, negative = cytotoxicity” value is on record?
A: The value was -22.8%.

Q: Which “activity change, negative = cytotoxicity” value does the source give for `COc1ccccc1C#Cc1ccc2c(c1)O[C@@H](CN(C)Cc1ccncc1)[C@H](C)CN([C@H](C)CO)S2(=O)=O` here?
A: Its value is -13.8%.

Q: With `C[C@@H]1CN([C@H](C)CO)C(=O)c2cc(NC(=O)Nc3ccccc3)ccc2O[C@@H](C)CCCCO[C@H]1CN(C)Cc1ccc(C(F)(F)F)cc1` as the compound, how does the “activity change, negative = cytotoxicity” value read?
A: Its value is -8.99%.

Q: For `O=C(Nc1ccc(F)cc1)N1CC(=O)N2[C@@H](CO)[C@H](c3ccc(-c4ccc(F)cc4)cc3)[C@@H]2C1`, which “activity change, negative = cytotoxicity” value is on record?
A: The value was 7.68% [at 16 µM].

Q: With `C[C@@H]1CN([C@H](C)CO)C(=O)c2cc(NS(=O)(=O)c3ccc(F)cc3)ccc2O[C@@H](C)CCCCO[C@@H]1CN(C)Cc1ccccc1` as the compound, how does the “activity change, negative = cytotoxicity” value read?
A: The value was 18.3%.

Q: Which “activity change, negative = cytotoxicity” value does the source give for `COc1ccc(S(=O)(=O)N(C)C[C@@H]2OCCCC[C@H](C)Oc3ccc(NS(=O)(=O)c4ccccc4)cc3C(=O)N([C@H](C)CO)C[C@H]2C)cc1` here?
A: Its value is -23.2%.
